Results published in PubChem BioAssay.
Where “and” joins values, the source holds several entries; their conditions need not be identical. Identical values can stand only once. For some of these results: Entries with a potency or affinity are not part of this list. The source holds several records for some structures; these can differ, active in one and inactive in another. Calls of active or inactive are those of the source. Unless noted, how the calls were made is not given here.

Tests used:
[1] = antimalarial activity against Dd2 strain (AID 2302;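 active means growth inhibition above 50% at the single 2 µM test dose, taken to imply half-maximal potency below 2 µM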;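 further: 0% = DMSO untreated growth and 100% = chloroquine plus artemisinin killed control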); conditions: P. falciparum Dd2 in RBCs, LDH growth readout, 72 h; at 2 µM; stronger effect = higher value
[2] = HepG2 cytotoxicity, primary screen, cytotoxicity control for P. falciparum antimalarial project, cell-based, ATP luminescence (AID 2303;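 active means inhibition above 50%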;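 further: 0% = DMSO wells and 100% = digitonin-killed cells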); conditions: HepG2 viability, 24-48 h, at 10 µM, stronger effect = higher value
[3] = biological target: L-lactate dehydrogenase (Plasmodium falciparum (isolate CDC / Honduras)) (UniProt Q27743); assay: PfLDH activity inhibition – cell lysate, 3D7 strain, counter-screen for P. falciparum growth inhibition project (AID 2304);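 further: 0% = vehicle and 100% = reference inhibitor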; conditions: P. falciparum 3D7 crude extract, LDH APAD/NBT absorbance; at 2 µM; stronger effect = higher value
[4] = inhibition of 3D7 malaria parasite growth – strain 3D7 (AID 2306);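 further: 0% = DMSO wells and 100% = chloroquine plus artemisinin control wells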; conditions: P. falciparum 3D7 erythrocytic growth, LDH absorbance, 72 h; at 2 µM; stronger effect = higher value
[5] = biological target: Calcium-dependent protein kinase 1 (Plasmodium falciparum (isolate 3D7)) (UniProt P62344); assay: PfCDPK1 kinase inhibitors, biochemical, TCAMS library (AID 1159585; cut-off not given, nearly all actives have IC50 up to about 0.98 µM;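 further: inhibitors leave more ATP so luminescence rises with inhibition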); conditions: recombinant PfCDPK1, Kinase-Glo ATP depletion luminescence
[6] = biological target: Plasmodium falciparum protein kinase 6 (PK6, PF3D7_1337100) (UniProt Q8IDW1); assay: PfPK6 kinase inhibitors, biochemical, TCAMS library (AID 1159586); conditions: recombinant PfPK6, Kinase-Glo ATP depletion luminescence
[7] = biological target: Protein kinase 7 (PK7), Plasmodium falciparum 3D7 (PF3D7_0213400) (UniProt Q7YTF7); assay: inhibition of Plasmodium PK7 catalytic activity – biochemical, TCAMS antimalarial set, Kinase-Glo luminescence (AID 1159587); conditions: recombinant PfPK7, Kinase-Glo ATP depletion luminescence
[8] = biological target: Calcium-dependent protein kinase 4 (Plasmodium falciparum (isolate 3D7)) (UniProt Q8IBS5); assay: PfCDPK4 kinase inhibitors, biochemical, TCAMS library (AID 1159588; cut-off not given, nearly all actives have IC50 up to about 0.91 µM); conditions: recombinant PfCDPK4, Kinase-Glo ATP depletion luminescence
Calcium-dependent protein kinase 4 (Plasmodium falciparum (isolate 3D7)), sequence (Q8IBS5 whole entry, looked up): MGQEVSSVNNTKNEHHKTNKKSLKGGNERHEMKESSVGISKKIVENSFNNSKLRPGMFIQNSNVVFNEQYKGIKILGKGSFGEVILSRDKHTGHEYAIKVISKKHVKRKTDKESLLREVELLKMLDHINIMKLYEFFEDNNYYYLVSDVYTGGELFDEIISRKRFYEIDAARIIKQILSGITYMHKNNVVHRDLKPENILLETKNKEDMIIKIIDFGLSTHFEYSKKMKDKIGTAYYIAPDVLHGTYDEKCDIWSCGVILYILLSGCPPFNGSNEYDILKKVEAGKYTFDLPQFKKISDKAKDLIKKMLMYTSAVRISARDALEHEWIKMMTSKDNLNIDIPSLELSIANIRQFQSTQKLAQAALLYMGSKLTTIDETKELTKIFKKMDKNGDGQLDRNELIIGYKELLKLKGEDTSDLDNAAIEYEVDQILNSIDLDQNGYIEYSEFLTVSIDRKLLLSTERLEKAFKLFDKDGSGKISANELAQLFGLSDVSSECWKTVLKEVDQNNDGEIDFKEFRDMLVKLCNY

Plasmodium falciparum protein kinase 6 (PK6, PF3D7_1337100), sequence (Q8IDW1 1-305): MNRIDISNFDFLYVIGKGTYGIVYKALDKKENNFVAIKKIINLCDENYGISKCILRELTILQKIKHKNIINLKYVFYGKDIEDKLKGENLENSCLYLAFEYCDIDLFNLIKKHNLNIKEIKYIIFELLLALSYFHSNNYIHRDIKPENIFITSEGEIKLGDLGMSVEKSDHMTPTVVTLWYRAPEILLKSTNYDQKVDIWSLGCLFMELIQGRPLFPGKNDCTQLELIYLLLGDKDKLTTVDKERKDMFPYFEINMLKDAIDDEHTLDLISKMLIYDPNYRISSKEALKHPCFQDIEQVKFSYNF
Protein kinase 7 (PK7), Plasmodium falciparum 3D7 (PF3D7_0213400), sequence (Q7YTF7 1-343): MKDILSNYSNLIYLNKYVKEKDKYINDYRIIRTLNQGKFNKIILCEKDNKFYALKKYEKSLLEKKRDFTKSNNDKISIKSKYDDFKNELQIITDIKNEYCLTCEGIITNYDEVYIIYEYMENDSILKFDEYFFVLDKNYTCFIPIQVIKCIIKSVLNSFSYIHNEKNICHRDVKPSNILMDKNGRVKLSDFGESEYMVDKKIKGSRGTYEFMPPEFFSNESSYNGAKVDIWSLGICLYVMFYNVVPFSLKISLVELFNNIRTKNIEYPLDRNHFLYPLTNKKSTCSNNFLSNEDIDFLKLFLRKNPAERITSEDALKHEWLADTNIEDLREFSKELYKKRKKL
L-lactate dehydrogenase (Plasmodium falciparum (isolate CDC / Honduras)), sequence (Q27743 whole entry, looked up): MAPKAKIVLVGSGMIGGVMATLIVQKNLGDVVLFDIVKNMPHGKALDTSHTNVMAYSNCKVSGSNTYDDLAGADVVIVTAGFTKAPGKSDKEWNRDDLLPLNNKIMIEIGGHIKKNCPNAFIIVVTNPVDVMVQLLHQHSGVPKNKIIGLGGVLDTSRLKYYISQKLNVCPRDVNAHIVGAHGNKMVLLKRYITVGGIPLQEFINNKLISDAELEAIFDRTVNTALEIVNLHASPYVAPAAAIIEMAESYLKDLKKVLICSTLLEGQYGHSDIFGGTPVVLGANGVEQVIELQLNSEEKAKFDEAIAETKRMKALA
Calcium-dependent protein kinase 1 (Plasmodium falciparum (isolate 3D7)), sequence (P62344 whole entry, looked up): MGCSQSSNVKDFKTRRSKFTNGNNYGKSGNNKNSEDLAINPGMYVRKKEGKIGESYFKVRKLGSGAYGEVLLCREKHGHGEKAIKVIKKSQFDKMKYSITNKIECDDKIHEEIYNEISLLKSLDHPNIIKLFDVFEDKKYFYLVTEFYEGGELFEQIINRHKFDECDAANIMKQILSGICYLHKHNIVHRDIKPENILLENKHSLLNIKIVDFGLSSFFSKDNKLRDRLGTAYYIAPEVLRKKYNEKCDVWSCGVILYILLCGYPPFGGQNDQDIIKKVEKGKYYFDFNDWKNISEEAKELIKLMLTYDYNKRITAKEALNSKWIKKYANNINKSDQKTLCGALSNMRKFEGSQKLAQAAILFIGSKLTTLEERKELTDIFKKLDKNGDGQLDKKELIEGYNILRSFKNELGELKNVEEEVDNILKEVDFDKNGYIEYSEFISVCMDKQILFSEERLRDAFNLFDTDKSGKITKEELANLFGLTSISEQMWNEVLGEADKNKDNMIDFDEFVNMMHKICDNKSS

O=C(NC1CCC(CN2CCC(c3c[nH]c4ccccc34)CC2)CC1)c1cc2ccccc2s1 (stereo not given)
43% (inactive) and 68% (active): growth inhibition [1]
active: growth inhibition [4] 98% and 101%
inactive: inhibition [2] 44% | inhibition [3] 4% and 5% | outcome [5] | outcome [6] | outcome [7] | outcome [8]

COC(=O)CN(C(=O)/C=C/c1ccc(Cl)c(Cl)c1)C1CCC(CN2CCC(c3c[nH]c4ccccc34)CC2)CC1 (stereo not given)
active: growth inhibition [1] 69% | growth inhibition [4] 100%
inactive: inhibition [2] 31% | inhibition [3] -1% | outcome [5] | outcome [6] | outcome [7] | outcome [8]

Cc1ccccc1C1=CCN(CCCN2c3ccccc3Sc3ccc(Cl)cc32)CC1
inactive: growth inhibition [1] 30% | inhibition [2] 14% | inhibition [3] 5% | outcome [5] | outcome [6] | outcome [7] | outcome [8]
active: growth inhibition [4] 90%

CO/C=C(/C(=O)OC)c1ccccc1Oc1cc(Oc2ccccc2C#N)ncn1
active: growth inhibition [1] 98% | growth inhibition [4] 98%
inactive: inhibition [2] 7% | inhibition [3] 3% | outcome [5] | outcome [6] | outcome [7] | outcome [8]

CCOc1ccc(Br)cc1/C=C/C(=O)Nc1ccc2c(c1)[C@@H]1CC[C@H]2N1C
inactive: growth inhibition [1] 26% | inhibition [3] -2% | outcome [5] | outcome [6] | outcome [7] | outcome [8]
active: inhibition [2] 60% | growth inhibition [4] 89%

O=C(C=Cc1ccc(F)c(Br)c1)N1CCC(CN2CCC(c3c[nH]c4ccccc34)CC2)CC1
active: growth inhibition [4] 100%
inactive: growth inhibition [1] 9% | inhibition [2] 39% | inhibition [3] -3% | outcome [5] | outcome [6] | outcome [7] | outcome [8]

COc1ccc(CC(C)NCC(O)c2cccc(C(F)(F)F)c2)cc1F (stereo not given)
active: growth inhibition [1] 65% | growth inhibition [4] 91%
inactive: inhibition [2] -4% | inhibition [3] -8% | outcome [5] | outcome [6] | outcome [7] | outcome [8]

C1=C(c2c[nH]c3ccccc23)CCN(Cc2ccccc2)C1
inactive: inhibition [2] 22% | inhibition [3] -1% | outcome [5] | outcome [6] | outcome [7] | outcome [8]
active: growth inhibition [1] 80% | growth inhibition [4] 91%

CCOC(=O)CCCN1C(=O)CN=C(c2ccccc2)c2cc(Cl)ccc21
active: inhibition [2] 54% | growth inhibition [4] 97%
inactive: growth inhibition [1] 47% | inhibition [3] -8% | outcome [5] | outcome [6] | outcome [7] | outcome [8]

O=C(CCCCCc1ccccc1)NC1CCC(CN2CCC(c3c[nH]c4ccccc34)CC2)CC1 (stereo not given)
inactive: growth inhibition [1] 5% | inhibition [2] 34% | inhibition [3] -3% | outcome [5] | outcome [6] | outcome [7] | outcome [8]
active: growth inhibition [4] 86%

CC(Cc1ccc(C(C)(C)C)cc1)NCC(O)c1ccccc1 (stereo not given)
inactive: inhibition [2] 5% | inhibition [3] 3% | outcome [5] | outcome [6] | outcome [7] | outcome [8]
active: growth inhibition [1] 89% | growth inhibition [4] 94%

CN(c1cc(NC(=O)c2ccc(F)cc2)ccn1)C1CCN(Cc2cccc(F)c2)CC1
inactive: inhibition [2] 13% | inhibition [3] 5% | outcome [5] | outcome [6] | outcome [7] | outcome [8]
active: growth inhibition [1] 97% | growth inhibition [4] 100%

O=C(Nc1ccc(Oc2ccccc2)cc1)N1CCC(CN2CCC(c3c[nH]c4ccccc34)CC2)CC1
active: growth inhibition [1] 59% | inhibition [2] 53% | growth inhibition [4] 100%
inactive: inhibition [3] -1% | outcome [5] | outcome [6] | outcome [7] | outcome [8]

COCCNCc1ccc(-c2ccc(CN(C(=O)Nc3ccccc3)C3CCN(Cc4ccccc4)CC3)cc2)cc1
inactive: growth inhibition [1] 39% | inhibition [2] 16% | inhibition [3] -5% | outcome [5] | outcome [6] | outcome [7] | outcome [8]
active: growth inhibition [4] 98%

CC(C)N(C)C(=O)n1cnc(S(=O)(=O)C2C[C@@H]3CC[C@H]2C3)n1 (stereo not given in full)
active: growth inhibition [1] 96% | growth inhibition [4] 97%
inactive: inhibition [2] 26% | inhibition [3] 6% | outcome [5] | outcome [6] | outcome [7] | outcome [8]

C[C@@H](NC(C)(C)C)[C@H](O)c1ccc(Cl)c(C(F)(F)F)c1
inactive: inhibition [2] -1% | inhibition [3] -6% | outcome [5] | outcome [6] | outcome [7] | outcome [8]
active: growth inhibition [1] 97% | growth inhibition [4] 97%

Cc1[nH]c2ccccc2c1C1=CCN(CCCCC23CCCc4cccc(c42)NC3=O)CC1 (stereo not given)
active: growth inhibition [1] 91% | growth inhibition [4] 95%
inactive: inhibition [2] 9% | inhibition [3] -4% | outcome [5] | outcome [6] | outcome [7] | outcome [8]

CC[C@H]1CN2CC[C@H]1C[C@H]2[C@H](O)c1cc(/C=C/c2ccccc2)nc2ccc(OC)cc12
inactive: inhibition [2] 16% | inhibition [3] -1% | outcome [5] | outcome [6] | outcome [7] | outcome [8]
active: growth inhibition [1] 99% | growth inhibition [4] 99%

COc1ccc(C2CNCc3c2cc(OC)c(OC)c3Cl)cc1 (stereo not given)
active: growth inhibition [4] 98%
inactive: growth inhibition [1] 3% | inhibition [2] 42% | inhibition [3] 2% | outcome [5] | outcome [6] | outcome [7] | outcome [8]

CN(c1cc(NC(=O)c2cccs2)ccn1)C1CCN(Cc2cccc(F)c2)CC1
inactive: inhibition [2] -1% | inhibition [3] 4% | outcome [5] | outcome [6] | outcome [7] | outcome [8]
active: growth inhibition [1] 95% | growth inhibition [4] 94%
